# This is a sample that favours compounds with a hit; in the whole collection about 19% have one here.
# BCR signal inh: chronic active BCR signaling inhibition; Potency, µM (highest dose often 46.1 µM), inactives show top-dose activity change, negative = inhibition, most hits filed as inhibitors; actives 0.05% (n = 340,000); ABC-DLBCL IkBa-CBG/CBR reporter, luminescence ratio, 4 h; AID 493014; active means well fitted inhibition curve with a large enough effect in the signal ratio, with a control signal flat, not every such curve was filed as active; inconclusive means small, poorly fitted or top-dose-only effect, or effect the other way, or a change in a side signal; the % refers to the signal ratio;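 further: potency means the concentration at half of the fitted maximal effect; plate controls were basal doxycycline-induced cells for no effect and cells given 10 µM MG132 for full effect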
#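 Doxycycline induced both beetle luciferases in TMD8 lymphoma cells; IKK-driven degradation limits the IkappaBalpha-fused green signal, while red luminescence normalises for cell number and nonspecific effects. Compounds tested up to 46 uM, 4 hrs.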
# MCF10A rereplic: inducers of DNA re-replication in MCF 10A breast cells; MCF 10A DNA re-replication, Hoechst nuclear intensity, 48 h; Potency, µM (highest dose often 46.1 µM), inactives show at the top dose activity, positive = re-replication, actives largely listed as activators; actives 2.9% (n = 350,000); further: potency means the concentration at half of the fitted maximal effect; % of control where 0% means no effect; nearly all actives have a fitted effect of over 50% in size
# SW480 rereplic: induces DNA re-replication in SW480 colon adenocarcinoma cells; SW480 DNA re-replication, Hoechst DNA content imaging, 48 h; Potency, µM (titrated, usually from 46.1 µM), for inactives: at the highest dose re-replication activation, most hits filed as activators; actives 1.8% (n = 340,000); AID 624297; further: potency means the concentration at half of the fitted maximal effect; % of control where 0% means no effect; nearly all actives have a fitted effect of over 55% in size
#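 Compounds, transferred as 23 nL by pin tool, were incubated with cells for 48 hr; DNA content per nucleus was then quantified by Hoechst staining and fluorescence plate imaging.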
# DT40 TDP1 no CPT: qHTS for Inhibitors of human tyrosyl-DNA phosphodiesterase 1 (TDP1): qHTS in cells in absence of CPT | Potency, µM (series often up to 46.2 µM), for the others: at the highest dose activity change, negative = growth inhibition, actives largely listed as inhibitors | actives 15% (n = 420,000) | DT40 Tdp1-/- hTDP1 cells, no CPT, ATP luminescence, 48 h | AID 686978, 2013; further: potency means the concentration at half of the fitted maximal effect; on the % scale 0 is the no-effect control and ±100 the full control effect; nearly all actives have a fitted effect of over 55% in size
#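 Chicken DT40 Tdp1-/- cells stably complemented with human TDP1 were seeded at 400 cells/well with DMSO in place of 20 nM camptothecin. After compound pinning, cells grew at least 48 hr at 37 °C; viability read by CellTiter-Glo luminescence.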
# DT40 TDP1 CPT: DT40-hTDP1 cell growth loss with CPT; chicken DT40 Tdp1-/-;hTDP1 cells + 20 nM CPT, ATP luminescence, 48 h; Potency, µM (series often up to 46.2 µM), inactives show at the highest dose activity change, negative = growth inhibition, hits mostly inhibitors; actives 12% (n = 420,000); AID 686979; further: potency means the concentration at half of the fitted maximal effect; on the % scale 0 is the no-effect control and ±100 the full control effect; nearly all actives have a fitted effect of over 55% in size
#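 Cell growth measured by CellTiter-Glo luminescence after a minimum 48 h, 37 C compound exposure with 20 nM CPT in Tdp1-knockout DT40 cells stably expressing hTDP1, seeded 400/well; qHTS titration format.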
# IL-1B inflam inh: inflammasome signaling inhibition, IL-1 beta readout. THP-1 LPS/ATP IL-1B secretion, AlphaLISA, 16 h; active compounds read low. actives 4.7% (n = 360,000). activity change, % at 57.5 µM; in the data active means activity change below about -50%; inconclusive means mostly about -30% to -49%; further: on the % scale 0 is the no-effect control and ±100 the full control effect
#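 THP-1 cells pretreated 1 hr with compounds (up to 57.5 uM final), then stimulated with LPS (250 ng/mL final) plus ATP (1.25 mM final); secreted IL-1B measured by AlphaLISA after 16 hr, decreased signal indicating inhibition.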
# An asterisk follows results filed as active; ? = inconclusive; nt = not tested or not shown; [ ] = another dose, or the depositor's remark. Unless noted, the call rests on the fitted dose curve; in most records, active means well fitted curve in the direction sought with a large enough effect; inconclusive means small, poorly fitted or top-dose-only effect, or another doubt; inactive means no such curve, though single readings can be large; an effect the other way counts as inactive or inconclusive.
SMILES,BCR signal inh,MCF10A rereplic,SW480 rereplic,DT40 TDP1 no CPT,DT40 TDP1 CPT,IL-1B inflam inh
OCCNc1nc(N2CCN(c3ccccc3)CC2)nc2ccccc12,-1%,7.3µM*,1%,?,23µM*,-3
COc1ccc(C2CC(=O)c3cc(-c4nc(-c5cccc([N+](=O)[O-])c5)cs4)c(=O)n(-c4ccc(OC)cc4)c3C2)cc1 (configuration not stated),nt,nt,nt,7%,-2%,nt
COc1ccc(C(=O)C2CCCN(C(=O)c3csc(C(C)=O)c3)C2)c(C)c1 (configuration not stated),6%,8%,-5%,-18%,?,12
Fc1cccc(CNc2ncnc3ccc(-c4ccccc4Cl)cc23)c1,-8%,nt,nt,nt,nt,nt
CC(=O)N1CCCc2cc(S(=O)(=O)N3CCC(N(C)C(C)C)CC3)ccc21,nt,nt,nt,0%,-1%,nt
Cc1ccc(Nc2nc(C)nc3c2oc2ccccc23)cc1,?,?,-6%,?,?,nt
CC(N=Cc1cccc(O)c1O)c1ccccc1 (configuration not stated),?,?,8.2µM*,?,?,-27
C[C@@H]1CN([C@@H](C)CO)C(=O)c2cc(NC(=O)C3CC3)ccc2O[C@@H]1CN(C)C(=O)NC1CCCCC1,-1%,-5%,-5%,?,-9%,16
Cc1nn(C)c(C)c1NC(=O)CCl,-2%,-5%,5%,?,38%,?
COCCN(Cc1ccccc1)C(=O)c1cccc(S(=O)(=O)N2CCN(Cc3ccccc3)CC2)c1,nt,nt,nt,18µM*,?,-7
COc1ccc(CCNC(=O)c2ccc(CSc3ccc(Cl)cc3)o2)cc1OC,nt,nt,nt,13µM*,13µM*,nt
C=CCNC(=S)N/N=C/c1cn(C)c2ccccc12,18µM*,-14%,3%,?,?,13
Cc1ccc(S(=O)(=O)N(C)CCN(C)S(=O)(=O)c2ccc(C)cc2)cc1,nt,9%,-3%,23µM*,?,5
COc1ccc(NC(=O)CN2C(=O)COc3ccc(S(=O)(=O)N4CCCCCC4)cc32)cc1,?,-6%,-5%,16µM*,4.6µM*,-14
Cc1nn(Cc2c(Cl)cccc2Cl)c(C)c1NC(=O)c1cn(-c2ccccc2)nc1-c1ccccc1,0%,4.5µM*,8.2µM*,4.6µM*,6.5µM*,28
Cc1ccc(NC(=O)NCCOCCn2c(=O)oc3ccccc32)cc1C,nt,nt,nt,4.1µM*,5.8µM*,nt
COc1ccc(CCNc2nc(N3CCCCC3)nc(N3CCCCC3)n2)cc1OC,?,?,?,23µM*,?,-17
O=C(NC(=C(Cl)Cl)S(=O)(=O)c1ccc(Cl)cc1)c1ccccc1,7%,?,?,9.2µM*,6.5µM*,-93*
Cc1cccc(CC2S/C(=N/c3ccccn3)NC2=O)c1 (configuration not stated),?,?,-3%,?,?,16
N#Cc1cccc(C=C(C(=O)c2ccccc2)c2ccccc2)c1,nt,nt,nt,19µM*,12µM*,nt
O=C(CCOc1ccccc1)Nc1ccnn1C1CCN(C(=O)CCC(F)(F)F)CC1,-13%,2%,-1%,-2%,-21%,-7
Cc1ccccc1CSc1ncc(Cl)c(C(=O)NCc2ccccc2)n1,nt,nt,nt,-29%,-28%,nt
CC(=O)c1ccc(S(=O)(=O)Nc2cccc(-c3ccc(N4CCOCC4)nn3)c2)cc1,?,?,-3%,?,?,-25
CCN(CC)CCN1C(=O)C(O)=C(C(C)=O)C1c1ccccc1[N+](=O)[O-] (configuration not stated),-4%,21µM*,?,?,?,17
CCOC(=O)/C(C#N)=C1/C(=O)N(Cc2ccccc2)c2ccccc21,5%,?,?,5.2µM*,7.3µM*,-12
SMILES,BCR signal inh,MCF10A rereplic,SW480 rereplic,DT40 TDP1 no CPT,DT40 TDP1 CPT,IL-1B inflam inh
O=C(O)c1ccc(NC(=O)[C@H](Cc2ccc(O)cc2)NC(=O)c2ccccc2)cc1,nt,1%,0%,-1%,-14%,nt
CCS(=O)(=O)N1Cc2ccccc2CC1C(=O)N1CCN(c2cccc(C)c2C)CC1 (configuration not stated),3%,363%[0.0737 µM],1%,15µM*,?,4
Cc1cc(C)c(C(N)=O)c(Nc2cccc3ccccc23)n1,?,-3%,1%,-23%,-10%,14
CC(C)CC(=O)N(Cc1ccccc1)S(=O)(=O)c1ccc2c(c1)oc(=O)n2C,nt,nt,nt,?,-29%,nt
CC(NC(=O)c1ccco1)C(=O)OCC(=O)N1CCCCCC1 (configuration not stated),?,-2%,-9%,2%,3%,22
O=C(COC(=O)c1cc(Cl)nc(Cl)c1)NCc1ccc2c(c1)OCO2,0%,2%,-6%,17%,22%,-8
CC(C)C(=O)NC(CC(=O)O)c1ccccc1 (configuration not stated),-2%,-6%,0%,5%,-1%,7
Cc1ccc(C)c(N2CCN(C(=O)Cn3c(C)c4cnn(-c5ccccc5)c(=O)c4c3C)CC2)c1,nt,nt,nt,2.9µM*,5.2µM*,nt
Cc1cccc(CC2CC(=O)N(c3nc4ccccc4s3)C2=O)c1 (configuration not stated),2%,11%,-1%,3%,-20%,18
CCOc1[nH]n(-c2ccccc2)c(=O)c1C=Nc1ccc(C)cc1,4%,-6%,1%,-18%,?,-25
COc1cccc(CNC(=O)CCc2c(C)c3cc4c(C)coc4cc3oc2=O)c1,nt,nt,nt,16µM*,13µM*,nt
Cc1cc(Cl)ccc1OCc1n[nH]c(=S)n1C1CCCCC1,10%,26µM*,-1%,?,-18%,20
N=c1n(CC(=O)c2ccc([N+](=O)[O-])cc2)c2ccccc2n1Cc1ccccc1,13%,?,?,5.8µM*,7.3µM*,-106*
COC(=O)C1=CN(CC2CCCO2)C=C(C(=O)OC)C1c1cccc(O)c1 (configuration not stated),-1%,-7%,-8%,-6%,3%,-2
COc1ccc(C2=NS(=O)(=O)N(C)C(C(=O)Nc3cc(C)ccc3O)=C2)cc1OC,?,-3%,-8%,5.2µM*,7.3µM*,-20
O=C(CN(C(=O)CCC(=O)Nc1nccs1)c1cccc(C(F)(F)F)c1)NCC1CCCO1 (configuration not stated),-10%,-2%,1%,?,11%,-4
Cc1ccc(NC(=O)[C@H](NC(=O)[C@@H]2Cc3ccccc3CN2)c2ccccc2)c(C)c1,?,6%,-5%,-29%,?,15
CC1Cc2ccccc2N1C(=O)C1CCCN(S(=O)(=O)c2cccc3cccnc23)C1 (configuration not stated),?,0%,?,13µM*,13µM*,19
O=C(c1ccc2nccnc2c1)N1CCN(c2ccccc2)CC1,2%,-8%,-5%,13%,6%,-13
COc1ccccc1CN(C)CC(=O)Nc1ccc(Cl)cc1C(F)(F)F,?,?,9%,15µM*,21µM*,-7

# Bioassay records (PubChem BioAssay)
